Data taken from the supplement of paper PMC11732987, “Enantioselective OTUD7B fragment discovery through chemoproteomics screening and high-throughput optimisation” (Communications Chemistry, 2025).

Columns and labels:
Experiment in all cases: log2 ratio of Biotin-Ahx-Ub-VS probe labelling (fragment/DMSO); higher = less target engagement (more negative = stronger competition), active = hit call of the paper (q ≤ 0.05, log2 ratio ≤ -1)
Conditions in all cases: compound concentration: 200 uM; treatment time: 3 h
USP34 = USP34 (UniProt Q70CQ2)
Summary of the method: (§1)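 HEK293T lysate, 495 µg per sample in Tris/CHAPS/IGEPAL buffer with protease inhibitors, was treated in triplicate with fragment at 200 µM or vehicle for 3 h and then with Biotin-Ahx-Ub-VS at 0.5 µM final for 1 h. Labelled DUBs were NeutrAvidin-enriched, digested with LysC and trypsin, and run by diaPASEF LC-MS/MS. Spectronaut label-free quantities were global-median-normalised, and values are average log2 fragment/vehicle ratios by unpaired t-test on proteins with ≥2 unique peptides.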

USP36 = biological target: T1, USP36 (UniProt Q9P275)
T1 sequence (whole entry): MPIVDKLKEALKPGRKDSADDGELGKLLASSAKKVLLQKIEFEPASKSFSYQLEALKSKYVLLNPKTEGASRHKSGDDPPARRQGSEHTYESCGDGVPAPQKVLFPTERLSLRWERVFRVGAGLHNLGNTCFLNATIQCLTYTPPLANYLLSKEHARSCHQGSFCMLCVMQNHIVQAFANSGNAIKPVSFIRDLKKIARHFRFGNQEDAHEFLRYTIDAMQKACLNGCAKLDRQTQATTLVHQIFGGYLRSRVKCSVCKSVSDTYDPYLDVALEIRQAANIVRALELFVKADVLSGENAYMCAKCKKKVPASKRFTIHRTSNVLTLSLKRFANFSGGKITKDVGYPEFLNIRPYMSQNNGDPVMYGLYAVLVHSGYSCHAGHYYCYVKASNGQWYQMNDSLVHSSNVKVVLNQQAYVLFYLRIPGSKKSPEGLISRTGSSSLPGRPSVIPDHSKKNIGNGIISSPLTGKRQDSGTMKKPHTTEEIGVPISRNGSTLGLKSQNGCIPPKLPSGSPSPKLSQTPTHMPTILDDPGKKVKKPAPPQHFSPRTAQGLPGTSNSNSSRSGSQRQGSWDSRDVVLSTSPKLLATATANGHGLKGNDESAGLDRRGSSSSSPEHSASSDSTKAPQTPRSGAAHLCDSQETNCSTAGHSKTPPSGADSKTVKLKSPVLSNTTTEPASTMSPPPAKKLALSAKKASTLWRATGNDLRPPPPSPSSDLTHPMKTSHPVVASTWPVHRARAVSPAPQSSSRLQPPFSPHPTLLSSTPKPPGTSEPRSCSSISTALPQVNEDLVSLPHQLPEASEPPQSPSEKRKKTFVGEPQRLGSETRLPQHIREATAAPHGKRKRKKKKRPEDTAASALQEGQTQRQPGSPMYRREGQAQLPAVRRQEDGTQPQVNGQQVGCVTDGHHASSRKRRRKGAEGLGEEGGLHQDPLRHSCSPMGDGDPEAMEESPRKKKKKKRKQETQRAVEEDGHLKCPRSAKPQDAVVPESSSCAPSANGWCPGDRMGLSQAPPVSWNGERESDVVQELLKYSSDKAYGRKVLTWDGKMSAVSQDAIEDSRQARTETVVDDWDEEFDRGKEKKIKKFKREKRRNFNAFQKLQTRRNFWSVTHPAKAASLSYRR
Summary of the method: as §1

USP38 = biological target: T2, USP38 (UniProt Q8NB14)
T2 sequence (whole entry): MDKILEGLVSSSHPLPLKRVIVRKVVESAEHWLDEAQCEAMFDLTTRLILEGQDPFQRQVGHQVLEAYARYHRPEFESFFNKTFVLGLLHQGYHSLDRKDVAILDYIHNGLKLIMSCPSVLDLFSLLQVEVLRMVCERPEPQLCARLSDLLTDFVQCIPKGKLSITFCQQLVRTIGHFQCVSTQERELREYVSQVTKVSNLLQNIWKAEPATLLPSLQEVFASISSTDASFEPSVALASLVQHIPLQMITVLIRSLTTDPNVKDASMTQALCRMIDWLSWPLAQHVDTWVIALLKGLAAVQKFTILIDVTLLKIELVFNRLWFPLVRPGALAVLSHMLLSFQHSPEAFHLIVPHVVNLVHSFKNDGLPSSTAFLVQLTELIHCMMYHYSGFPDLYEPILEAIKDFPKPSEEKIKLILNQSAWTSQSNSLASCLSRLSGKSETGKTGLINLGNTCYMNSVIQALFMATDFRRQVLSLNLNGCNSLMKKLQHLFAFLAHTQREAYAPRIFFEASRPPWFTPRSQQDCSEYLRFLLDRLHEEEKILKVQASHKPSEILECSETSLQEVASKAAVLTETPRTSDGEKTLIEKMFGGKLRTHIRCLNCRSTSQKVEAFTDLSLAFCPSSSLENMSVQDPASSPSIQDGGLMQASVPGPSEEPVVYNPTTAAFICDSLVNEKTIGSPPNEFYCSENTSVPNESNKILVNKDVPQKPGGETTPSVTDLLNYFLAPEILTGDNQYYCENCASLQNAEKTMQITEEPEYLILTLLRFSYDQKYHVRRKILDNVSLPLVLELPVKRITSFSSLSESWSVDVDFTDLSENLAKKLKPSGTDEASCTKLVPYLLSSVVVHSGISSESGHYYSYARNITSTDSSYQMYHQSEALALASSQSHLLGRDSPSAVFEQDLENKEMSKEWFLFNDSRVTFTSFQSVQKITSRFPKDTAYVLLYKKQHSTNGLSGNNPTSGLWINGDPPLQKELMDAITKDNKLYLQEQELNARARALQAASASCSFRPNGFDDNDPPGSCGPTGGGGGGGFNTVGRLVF
Summary of the method: as §1

USP39 = biological target: T3, USP39 (UniProt Q53GS9)
T3 sequence (whole entry): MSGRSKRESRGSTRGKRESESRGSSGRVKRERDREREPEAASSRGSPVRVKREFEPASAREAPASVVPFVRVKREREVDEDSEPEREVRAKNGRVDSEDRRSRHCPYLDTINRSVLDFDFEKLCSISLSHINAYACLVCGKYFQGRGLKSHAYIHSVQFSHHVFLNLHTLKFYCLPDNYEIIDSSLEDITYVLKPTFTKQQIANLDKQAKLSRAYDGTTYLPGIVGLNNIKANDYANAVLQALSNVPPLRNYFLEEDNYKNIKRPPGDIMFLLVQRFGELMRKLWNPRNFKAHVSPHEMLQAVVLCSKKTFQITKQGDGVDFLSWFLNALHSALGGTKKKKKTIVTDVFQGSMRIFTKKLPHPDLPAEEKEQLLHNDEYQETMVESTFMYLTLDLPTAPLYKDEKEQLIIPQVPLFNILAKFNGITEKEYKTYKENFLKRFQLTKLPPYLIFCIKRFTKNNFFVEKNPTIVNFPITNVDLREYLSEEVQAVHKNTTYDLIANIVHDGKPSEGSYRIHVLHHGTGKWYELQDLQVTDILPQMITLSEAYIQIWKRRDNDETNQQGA
Summary of the method: as §1

USP4 = biological target: T4, USP4 (UniProt Q13107)
T4 sequence (whole entry): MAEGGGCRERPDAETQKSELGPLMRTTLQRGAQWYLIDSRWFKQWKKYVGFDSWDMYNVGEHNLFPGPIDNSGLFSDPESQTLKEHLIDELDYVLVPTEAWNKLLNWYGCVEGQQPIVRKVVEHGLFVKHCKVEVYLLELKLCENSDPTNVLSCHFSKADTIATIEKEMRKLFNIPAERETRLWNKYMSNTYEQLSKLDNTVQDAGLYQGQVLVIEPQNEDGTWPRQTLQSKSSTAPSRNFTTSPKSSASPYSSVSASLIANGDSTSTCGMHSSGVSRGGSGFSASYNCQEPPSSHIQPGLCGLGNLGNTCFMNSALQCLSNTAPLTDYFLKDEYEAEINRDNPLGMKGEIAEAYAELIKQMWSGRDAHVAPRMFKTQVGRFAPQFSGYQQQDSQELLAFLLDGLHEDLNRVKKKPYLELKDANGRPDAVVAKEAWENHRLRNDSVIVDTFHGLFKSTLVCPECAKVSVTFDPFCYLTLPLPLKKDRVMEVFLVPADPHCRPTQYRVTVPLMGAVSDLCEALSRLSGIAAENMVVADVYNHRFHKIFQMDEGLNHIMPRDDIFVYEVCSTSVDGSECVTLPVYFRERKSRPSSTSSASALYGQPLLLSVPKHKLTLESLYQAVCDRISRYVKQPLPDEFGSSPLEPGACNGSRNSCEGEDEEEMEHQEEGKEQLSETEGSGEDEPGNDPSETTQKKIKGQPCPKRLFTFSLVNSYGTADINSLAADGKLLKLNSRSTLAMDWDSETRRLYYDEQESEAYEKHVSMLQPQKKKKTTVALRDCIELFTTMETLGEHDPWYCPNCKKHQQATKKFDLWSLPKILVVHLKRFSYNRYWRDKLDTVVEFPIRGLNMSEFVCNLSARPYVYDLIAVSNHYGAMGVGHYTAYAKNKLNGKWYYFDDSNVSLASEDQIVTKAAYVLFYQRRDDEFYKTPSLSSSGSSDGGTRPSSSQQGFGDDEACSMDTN
Summary of the method: as §1

Measured: log2 ratio of Biotin-Ahx-Ub-VS probe labelling

Sequence of USP34 (Q70CQ2 whole entry, the tested form may be a part): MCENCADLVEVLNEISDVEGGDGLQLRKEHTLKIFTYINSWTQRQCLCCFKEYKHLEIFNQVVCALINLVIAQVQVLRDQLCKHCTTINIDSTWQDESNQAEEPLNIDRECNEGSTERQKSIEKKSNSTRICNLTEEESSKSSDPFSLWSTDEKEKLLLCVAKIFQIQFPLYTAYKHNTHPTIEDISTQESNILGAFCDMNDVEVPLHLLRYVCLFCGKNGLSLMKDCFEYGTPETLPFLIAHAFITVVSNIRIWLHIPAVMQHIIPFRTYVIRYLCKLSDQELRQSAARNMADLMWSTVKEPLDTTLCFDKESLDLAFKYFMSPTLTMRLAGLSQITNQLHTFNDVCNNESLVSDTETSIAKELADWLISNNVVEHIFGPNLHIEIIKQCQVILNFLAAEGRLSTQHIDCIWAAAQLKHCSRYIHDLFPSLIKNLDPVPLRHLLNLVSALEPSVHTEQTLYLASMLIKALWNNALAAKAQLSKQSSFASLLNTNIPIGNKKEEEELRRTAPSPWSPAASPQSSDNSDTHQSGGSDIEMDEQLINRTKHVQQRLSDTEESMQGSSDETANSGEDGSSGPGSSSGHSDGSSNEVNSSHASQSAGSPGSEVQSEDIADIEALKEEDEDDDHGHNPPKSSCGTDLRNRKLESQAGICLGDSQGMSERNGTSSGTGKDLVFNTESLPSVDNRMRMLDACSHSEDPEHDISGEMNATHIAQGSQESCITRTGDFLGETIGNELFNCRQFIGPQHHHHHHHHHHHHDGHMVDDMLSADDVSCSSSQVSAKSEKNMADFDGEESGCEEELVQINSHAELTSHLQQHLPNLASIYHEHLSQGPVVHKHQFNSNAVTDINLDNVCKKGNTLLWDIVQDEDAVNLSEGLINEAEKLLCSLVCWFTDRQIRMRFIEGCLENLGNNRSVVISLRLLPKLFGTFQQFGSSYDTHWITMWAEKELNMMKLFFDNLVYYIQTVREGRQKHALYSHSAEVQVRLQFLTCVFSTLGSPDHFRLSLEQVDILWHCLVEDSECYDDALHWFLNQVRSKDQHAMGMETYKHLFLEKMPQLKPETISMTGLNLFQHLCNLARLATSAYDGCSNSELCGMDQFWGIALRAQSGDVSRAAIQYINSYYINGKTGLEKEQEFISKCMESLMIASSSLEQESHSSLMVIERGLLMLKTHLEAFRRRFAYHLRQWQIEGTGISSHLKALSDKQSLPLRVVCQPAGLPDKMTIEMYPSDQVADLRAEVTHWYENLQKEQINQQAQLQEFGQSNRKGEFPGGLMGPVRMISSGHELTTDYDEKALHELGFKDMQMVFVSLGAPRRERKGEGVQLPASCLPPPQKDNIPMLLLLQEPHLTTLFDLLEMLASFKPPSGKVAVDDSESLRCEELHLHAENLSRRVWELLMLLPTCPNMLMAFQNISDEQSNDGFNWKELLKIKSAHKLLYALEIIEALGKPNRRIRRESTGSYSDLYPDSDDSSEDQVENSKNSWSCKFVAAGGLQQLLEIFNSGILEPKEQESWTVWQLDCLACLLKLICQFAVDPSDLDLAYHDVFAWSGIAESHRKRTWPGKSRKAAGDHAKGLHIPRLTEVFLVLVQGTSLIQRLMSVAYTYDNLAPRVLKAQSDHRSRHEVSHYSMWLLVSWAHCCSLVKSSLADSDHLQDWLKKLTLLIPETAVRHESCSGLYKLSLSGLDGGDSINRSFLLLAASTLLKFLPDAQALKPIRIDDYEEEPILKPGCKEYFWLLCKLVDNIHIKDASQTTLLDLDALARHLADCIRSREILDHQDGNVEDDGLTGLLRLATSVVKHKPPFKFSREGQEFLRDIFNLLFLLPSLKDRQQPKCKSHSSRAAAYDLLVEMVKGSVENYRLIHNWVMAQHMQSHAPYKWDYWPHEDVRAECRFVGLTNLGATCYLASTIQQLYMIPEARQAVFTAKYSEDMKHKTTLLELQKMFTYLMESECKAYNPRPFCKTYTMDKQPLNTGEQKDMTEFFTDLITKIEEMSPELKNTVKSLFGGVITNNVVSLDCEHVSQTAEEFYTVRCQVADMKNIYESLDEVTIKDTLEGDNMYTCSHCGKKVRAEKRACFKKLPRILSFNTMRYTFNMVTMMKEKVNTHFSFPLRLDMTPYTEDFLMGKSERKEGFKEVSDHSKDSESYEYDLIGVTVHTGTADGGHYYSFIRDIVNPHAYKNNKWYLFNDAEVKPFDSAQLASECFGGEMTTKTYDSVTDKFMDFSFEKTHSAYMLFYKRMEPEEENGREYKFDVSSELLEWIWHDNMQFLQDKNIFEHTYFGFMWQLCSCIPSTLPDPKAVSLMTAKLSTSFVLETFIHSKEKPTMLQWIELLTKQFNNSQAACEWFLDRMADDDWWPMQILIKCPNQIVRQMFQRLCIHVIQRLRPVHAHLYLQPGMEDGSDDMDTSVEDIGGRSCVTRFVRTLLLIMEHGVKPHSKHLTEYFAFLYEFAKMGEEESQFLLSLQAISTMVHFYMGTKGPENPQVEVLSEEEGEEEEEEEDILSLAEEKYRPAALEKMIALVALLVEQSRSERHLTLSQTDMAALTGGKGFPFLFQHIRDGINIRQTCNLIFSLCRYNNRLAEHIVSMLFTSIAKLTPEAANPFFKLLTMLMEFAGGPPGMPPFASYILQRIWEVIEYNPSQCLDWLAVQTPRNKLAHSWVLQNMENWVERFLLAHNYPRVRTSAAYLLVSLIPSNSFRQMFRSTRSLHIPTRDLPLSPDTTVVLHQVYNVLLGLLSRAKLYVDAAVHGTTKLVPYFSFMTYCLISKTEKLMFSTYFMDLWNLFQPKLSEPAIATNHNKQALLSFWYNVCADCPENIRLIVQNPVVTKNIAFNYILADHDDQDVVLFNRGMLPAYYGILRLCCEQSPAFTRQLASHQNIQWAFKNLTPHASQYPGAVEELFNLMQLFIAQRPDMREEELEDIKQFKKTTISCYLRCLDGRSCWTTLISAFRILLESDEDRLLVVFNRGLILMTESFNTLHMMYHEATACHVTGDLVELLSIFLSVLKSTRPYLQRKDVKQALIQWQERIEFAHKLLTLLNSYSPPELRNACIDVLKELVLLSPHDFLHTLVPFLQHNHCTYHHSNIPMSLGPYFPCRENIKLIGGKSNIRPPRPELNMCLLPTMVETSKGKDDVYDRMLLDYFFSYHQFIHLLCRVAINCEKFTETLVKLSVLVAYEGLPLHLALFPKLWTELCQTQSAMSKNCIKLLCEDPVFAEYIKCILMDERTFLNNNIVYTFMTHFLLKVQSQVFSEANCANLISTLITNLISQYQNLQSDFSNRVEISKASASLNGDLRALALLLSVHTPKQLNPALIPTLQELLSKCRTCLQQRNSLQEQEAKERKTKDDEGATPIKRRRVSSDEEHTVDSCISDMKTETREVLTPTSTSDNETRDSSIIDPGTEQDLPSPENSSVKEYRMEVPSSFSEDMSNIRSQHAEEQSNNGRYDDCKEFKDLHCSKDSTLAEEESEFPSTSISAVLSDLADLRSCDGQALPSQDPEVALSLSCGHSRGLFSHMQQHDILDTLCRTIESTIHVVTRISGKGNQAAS

CN1C(=O)c2ccc(NC(=O)CCl)cc2C1=O
inactive: USP34 -0.233 | USP36 0.0568 | USP38 -0.169 | USP39 0.16 | USP4 -0.181
